Bioassay records (PubChem BioAssay)
A selection: hits, their analogues and other compounds. The true share with any hit is near 6.6%.
KB-V1 MDR tox: qHTS assay for MDR1-selective chemotherapeutics: Primary screen using the drug-selected MDR subline cells KB-V1; KB-V1 MDR cells viability, CellTiter-Glo, 72 h; AID 1347076, 2019; Potency, µM (titrated, usually from 46.1 µM), most hits filed as cytotoxic; hit rate 3.4% among 400,000; note: % is set by controls: 0 for no effect and ±100 for the full control effect; nearly all actives have a fitted effect of over 60% in size
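Cytotoxicity toward P-gp-expressing KB-V1 cells was determined as loss of CellTiter-Glo luminescence after 72 h at 37 degrees C. Compounds were tested in quantitative HTS format across a concentration range, with curves fitted to normalized data.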
TSG101-PTAP inh: qHTS Assay for Iinhibitors of HIV-1 Budding by Blocking the Interaction of PTAP/TSG101. Tumor susceptibility gene 101 protein (Homo sapiens), Q99816. Fluorescence polarization, FITC-PTAP peptide / Tsg101 binding. Potency, µM (series often up to 115 µM), inactives show at the top dose activity change, negative = inhibition, most hits filed as inhibitors. 340,000 tested, under 10 active. AID 493005, 2010; active = well fitted inhibition curve with a large enough effect in the main read-out, with a control signal flat, not every such curve was filed as active; inconclusive = small, poorly fitted or top-dose-only effect, or effect the other way, or a change in a side signal; inactive = no such curve, though single readings can be large or run the other way; note: % of control where 0% means no effect
Target sequence (Q99816 whole entry, looked up): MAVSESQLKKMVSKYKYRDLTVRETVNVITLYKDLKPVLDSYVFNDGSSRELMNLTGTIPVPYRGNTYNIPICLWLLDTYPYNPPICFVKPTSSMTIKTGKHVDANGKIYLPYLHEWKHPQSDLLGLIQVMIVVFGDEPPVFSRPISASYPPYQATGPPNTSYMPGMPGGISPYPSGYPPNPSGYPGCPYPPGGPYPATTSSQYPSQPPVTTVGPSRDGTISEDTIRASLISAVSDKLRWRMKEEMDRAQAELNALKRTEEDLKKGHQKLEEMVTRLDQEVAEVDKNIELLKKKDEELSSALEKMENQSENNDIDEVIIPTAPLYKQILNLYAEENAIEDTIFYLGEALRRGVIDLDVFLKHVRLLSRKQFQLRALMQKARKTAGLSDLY
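FP read-out: FITC-PTAP peptide, 50 nM final, binding Tsg101 binding domain, 10 uM final; 20 min, r.t.; 10 mM HEPES pH 7.5, 0.15 M NaCl, 0.01% Tween 20, 3 mM EDTA, 0.1 mM TCEP.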
SW480 rereplic: A quantitative high throughput screen for small molecules that induce DNA re-replication in SW480 colon adenocarcinoma cells | SW480 DNA re-replication, Hoechst DNA content imaging, 48 h | Potency, µM (series often up to 46.1 µM), without a hit: top-dose re-replication activation, usual class: activators | hit rate 1.8% among 340,000 | AID 624297, 2012; note: % of control where 0% means no effect; nearly all actives have a fitted effect of over 55% in size
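Image-based DNA-content assay: after two days of treatment, nuclei were labelled with the DNA dye Hoechst and imaged, and hits were compounds raising the count of nuclei showing high fluorescence intensity.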
RGS4 inh: Inhibitors of Regulator of G Protein Signaling (RGS) 4: qHTS; Potency, µM (doses to about 114 µM), for the others: top-dose activity change, negative = inhibition, hits mostly inhibitors; hit rate 0.039% among 390,000; AID 504845, 2011; Transcreener GDP fluorescence polarization, RGS4-accelerated GTP hydrolysis; note: % is set by controls: 0 for no effect and ±100 for the full control effect; nearly all actives have a fitted effect of over 75% in size
Target sequence (P49798 whole entry, looked up): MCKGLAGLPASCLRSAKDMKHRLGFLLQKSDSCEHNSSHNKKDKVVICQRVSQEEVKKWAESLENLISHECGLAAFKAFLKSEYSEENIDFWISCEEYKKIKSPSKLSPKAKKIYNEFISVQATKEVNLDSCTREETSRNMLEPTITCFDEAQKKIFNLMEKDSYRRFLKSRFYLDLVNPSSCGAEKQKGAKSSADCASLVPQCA
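MLSMR compounds (23 nl, pin-transferred) preincubated 10 min at room temperature with a 500nM (2x) first reagent, then RGS4 at 900nM (2x) plus Transcreener GDP mix added; fluorescence polarization (620/688 nm) read before and after 90 min at 30 °C.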
KB-3-1 tox: qHTS assay for MDR1-selective chemotherapeutics: Primary screen using the parental adenocarcinoma cell KB-3-1. KB-3-1 viability, CellTiter-Glo ATP luminescence, 72 h. Potency, µM (doses to about 46.1 µM), usual class: cytotoxic. hit rate 1.4% among 400,000. AID 1347075, 2019; note: % is set by controls: 0 for no effect and ±100 for the full control effect; nearly all actives have a fitted effect of over 60% in size
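Cells are dispensed, compounds pinned in, plates held at 37 °C for 72 h, then CellTiter-Glo is added and luminescence read after 10 minutes. Cell line: parental KB-3-1 in phenol-red-free DMEM, 10% FBS.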
MCF10A rerep: A quantitative high throughput screen for small molecules that induce DNA re-replication in MCF 10a normal breast cells. Potency, µM (doses to about 46.1 µM), for the others: top-dose activity, positive = re-replication, actives largely listed as activators. MCF 10A DNA re-replication, Hoechst nuclear intensity, 48 h. hit rate 2.9% among 350,000; note: % of control where 0% means no effect; nearly all actives have a fitted effect of over 50% in size
* marks the source's active call; other numbers are inactive results; i = inactive; u = inconclusive; x = no result given; [ ] = dose if it differs, or a comment. Unless noted, calls come from the whole dose curve; as a rule, active = well fitted curve in the direction sought with a large enough effect; inconclusive = small, poorly fitted or top-dose-only effect, or another doubt; inactive = no such curve, though single readings can be large; an effect the other way counts as inactive or inconclusive. Potency is the fitted concentration of half-maximal effect.

SMILES	KB-V1 MDR tox	TSG101-PTAP inh	SW480 rereplic	RGS4 inh	KB-3-1 tox	MCF10A rerep
Cc1c(C(=O)N2CCOCC2)[nH]c2c1C(=O)CC(c1ccccc1Cl)C2 (stereo unspecified)	u	-5.0%	15.3%	4.8%	18.4µM*	11.6%
CC(=O)Nc1ccc(-c2ccnc3c2CC(C(=O)NCc2ccco2)O3)cc1 (stereo unspecified)	i	x	x	x	0.517µM*	x
O=C(N/N=C/c1sc(N2CCOCC2)nc1-c1ccccc1)c1ccccc1Cl	i	-3.7%	3.4%	u	i	0.0%
CC(=O)Nc1ccccc1NC(=O)c1cc(C)ccc1C	i	-2.8%	-2.9%	-6.4%	i	2.8%
O=c1cc(-c2ccccc2[N+](=O)[O-])oc2ccccc12	14.6µM*	0.0%	u	-8.9%	i	5.17µM*
CCN(CC)CCP(=O)(c1ccccc1)c1ccccc1	i	-8.0%	u	2.3%	i	9.2µM*
COc1cc2c(cc1OC)CN(c1ccc(C(F)(F)F)cn1)CC2	u	1.7%	u	u	i	16.4µM*
CCN1/C(=C/C=C/C=C/c2sc3ccccc3[n+]2CC)Sc2ccccc21	u	x	u	x	u	-0.9%
CC(/C=C/c1ccccc1)=N\NC(N)=S	18.4µM*	1.4%	4.5%	-9.8%[11.4 µM]	u	-3.7%
O=C(CSc1nc(-c2ccccc2)ns1)N1CCOCC1	i	-12.2%	-0.4%	-21.5%	i	0.3%
COc1ccc(/C=c2/sc3n(c2=O)C(c2ccccc2OC)C2=C(N=3)c3ccccc3CC2)cc1O (stereo unspecified)	u	5.1%	5.17µM*	-46.9%	u	18.4µM*
COc1ccc(OC)c(NC(=O)c2csnn2)c1	i	x	x	-6.6%	i	x
C/C(=N\NC(N)=S)c1ccc(-n2ccnc2)cc1	i	-7.3%	1.3%	u	i	1.3%
CC1(C)Cc2c(sc3nc(-c4cccs4)n(N)c(=O)c23)CO1	8.2µM*	x	u	41.5%	i	u
O=C(CN1CCN(S(=O)(=O)c2ccc(Cl)cc2)CC1)NC(=O)NC1CCCCC1	2.31µM*	-3.2%	0.5%	-23.3%	u	5.5%
CCC(=O)Nc1nc(CC(=O)Nc2ccccc2)cs1	25.9µM*	-7.0%	-1.9%	-13.0%	i	5.8%
Cc1[nH]n2c(=O)c3c(nc2c1-c1ccc(F)cc1)CCCC3	i	-4.1%	-3.3%	-8.4%	u	-8.9%
COC(=O)Nc1nc(-c2ccccc2)c(C(=O)c2ccc(Cl)cc2)s1	0.581µM*	-4.2%	1.3µM*	-0.9%	1.03µM*	1.03µM*
COc1cccc(/C=N/NC(=O)c2cc3c(OC)c(OC)ccc3[nH]2)c1OC	i	-5.6%	23.1µM*	-16.0%	9.2µM*	u
CC(C)OCCCNC(=O)Cc1ccc(NC(=O)N2CCCCc3ccccc32)cc1	i	x	x	-32.5%	i	x
OC[C@@H]1[C@@H](c2ccc(F)cc2)C(c2cccc(Cl)c2)=NN1c1ccccc1	u	-1.7%	0.13µM*	-40.7%	u	0.581µM*
Cc1ccc2nc(NC(=O)CN(C)S(=O)(=O)c3cccc4nsnc34)sc2c1	u	-2.0%	2.31µM*	-20.2%	u	u
COc1ccc(N2CCc3c(C)nc4c(OC)cc(OC)cc4c32)cc1	u	0.1%	14.2%	0.7%	i	u
Cc1ccc(CCNC(=O)c2cc3n(n2)CCCN(Cc2ccc(C)cc2)C3=O)cc1	i	x	x	17.8%	i	x
CCc1ccc(NC(=O)c2sc3nc(C)cc(C)c3c2NC(=O)c2ccccc2OC)cc1	i	x	x	-2.2%	i	x
SMILES	KB-V1 MDR tox	TSG101-PTAP inh	SW480 rereplic	RGS4 inh	KB-3-1 tox	MCF10A rerep
CC(C)OCCCNC(=O)C(=O)Nc1c2c(nn1-c1ccccc1)CS(=O)(=O)C2	i	x	x	1.1%	i	x
COc1ccc(-c2cc(C(C)=O)c(C)n2CCC(=O)Nc2cccc(C)c2C)cc1	i	x	x	-24.6%	i	x
CCOC(=O)/C(=N\Nc1ccc(Cl)cc1)c1csc(Nc2ccccc2)n1	i	-1.0%	u	u	i	3.98µM*
O=C(NNc1nc(-c2ccccc2)c2cc(Br)ccc2n1)c1ccc(S(=O)(=O)N2CCOCC2)cc1	u	-5.5%	u	22.5%	i	7.4%
Nc1ccc(-c2cc(-c3cccc(N)c3)nc(-c3ccccc3)n2)cc1	i	-2.0%	u	-28.0%	u	16.4µM*
COc1ccc(C2NCCc3c2[nH]c2ccccc32)cc1COc1ccc(F)cc1 (stereo unspecified)	u	-2.1%	u	-10.1%	u	18.4µM*
CC1(C)CC(NNCCC#N)=CC(=[N+]2CCCC2)C1	i	-0.4%	1.9%	u	i	u
Cc1cccc(Nc2c3c(nc4ncnn24)CCC3)c1	i	-5.9%	-175.5%	-10.2%	i	0.6%
O=C1C=CC(=Nc2ccc(F)cc2)O1	u	-3.1%	u	u	i	18.4µM*
Cc1cc(S(=O)(=O)Nc2ccc(O)c(Sc3nc4ccccc4s3)c2)ccc1Cl	18.4µM*	x	x	-20.4%	u	x
S=C(NCc1ccc2[nH]c3c(c2c1)CCCC3)Nc1ccccc1	i	-5.9%	u	-9.2%	i	20.6µM*
Cc1ccc(-c2[nH]ncc2/C=N/n2c(COc3ccccc3C)nc3ccccc3c2=O)cc1	u	2.3%	u	24.3%	u	5.8µM*
Cc1cc(C)c(Cn2c(=O)n(CCCCCC(=O)NCc3ccc4c(c3)OCO4)c(=O)c3sccc32)c(C)c1	x	x	x	-2.6%	x	x
